Common to all, as to assay: NCI-60 one-dose screen, 48 h (100 = growth as untreated, 0 = no growth, -100 = all killed)
One test concerns SR leukemia. Particulars: 10 µM.
The next test relates to RPMI-8226 leukemia. Particulars: 10 µM.
Another test deals with OVCAR-8 ovarian. Conditions: 10 µM.
In another test the test system is OVCAR-5 ovarian. Conditions: 10 µM.
The next test concerns OVCAR-4 ovarian. Particulars: 10 µM.
Another test deals with SK-OV-3 ovarian. Particulars: 10 µM.
A further test relates to IGROV1 ovarian. Particulars: 10 µM.
In a further test the test system is OVCAR-3 ovarian. Conditions: 10 µM.
A further test relates to HS 578T breast. Particulars: 10 µM.
For another test, the system named is T-47D breast. Conditions: 10 µM.
The test system of a further test is BT-549 breast. Conditions: 10 µM.
The subject of a further test is MDA-MB-435 melanoma. Particulars: 10 µM.
The test system of another test is SW-620 colon. Conditions: 10 µM.
A further test has as its system MCF7 breast.
The next test has as its system HCT-116 colon. Conditions: 10 µM.
For another test, the system named is HCC-2998 colon. Particulars: 10 µM.
The subject of another test is KM12 colon. Conditions: 10 µM.

Values joined by “and” are separate entries in the source; they are usually repeats but may differ in a detail not shown here. Equal entries are not always repeated. Compounds without any hit were thinned out: in the full panel of roughly 83,000, 20% have a hit.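 How to read the values: 0–100, growth inhibition (40 = 60% inhibited); 0, no net growth; -100 to 0, cell death (-40 = 40% of starting cells died; -100 = all dead).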 Values without a mark were called inactive. Active and inactive are the calls of the source. The calls were made as follows: active = growth percent below 10; inactive = the rest.

Regarding `Cn1ncc2cc3c(Nc4ccc(Cl)cc4)cccc3nc21`, the growth in the test with SR leukemia is 84.8%; in the test on RPMI-8226 leukemia, 79%; with OVCAR-8 ovarian, 89.8%; in the test with OVCAR-5 ovarian it was 109%; in the test on OVCAR-4 ovarian, 88.2%; in the test on SK-OV-3 ovarian, 94.7%. Further, the growth in the test on IGROV1 ovarian is 95.8%; in the test with OVCAR-3 ovarian, 94.1%; in the test with HS 578T breast, 89%; in the test with T-47D breast, 77.2%; with BT-549 breast, 97.4%; with MDA-MB-435 melanoma, 100%. For the same compound, the growth in the test on SW-620 colon was 97.5%; in the test with MCF7 breast (10 µM), 86.8%; with HCT-116 colon, 85.6%; in the test with HCC-2998 colon, 110%; in the test on KM12 colon it was 90.8%.
As to `CC[C@@]1(OC(=O)CN(C)C)C(=O)OCc2c1cc1n(c2=O)Cc2cc3c(N)cccc3nc2-1`, the growth in the test on SR leukemia is -3.07% (active); with RPMI-8226 leukemia, 2.58% (active); in the test with OVCAR-8 ovarian it was 14.5%; with OVCAR-5 ovarian it was 15.1%; with OVCAR-4 ovarian, 10.2%; in the test with SK-OV-3 ovarian it was 2.84% (active). The growth with IGROV1 ovarian is -3.28% (active); with OVCAR-3 ovarian, -34.2% (active); in the test on HS 578T breast, 62.5%; in the test with T-47D breast, 13.3%; in the test with BT-549 breast it was -11.8% (active); in the test with MDA-MB-435 melanoma, -44.7% (active). Besides, the growth is 3.83% (active) with SW-620 colon; -1.34% (active) with MCF7 breast (10 µM); 0.716% (active) with HCT-116 colon; -14.7% (active) with HCC-2998 colon; 0.253% (active) in the test with KM12 colon.
As for `CN(C)c1ccc(/C=C/c2ccnc3ccccc23)cc1N`, the growth in the test on SR leukemia was 41.4%; with RPMI-8226 leukemia it was 37.4%; in the test on OVCAR-8 ovarian it was 75.3%; with OVCAR-5 ovarian it was 91.8%; in the test with OVCAR-4 ovarian it was 58.2%; in the test with SK-OV-3 ovarian it was 72%. In addition, the growth was 65.7% in the test with IGROV1 ovarian; 70.7% in the test with OVCAR-3 ovarian; 80.2% in the test with HS 578T breast; 48.3% in the test on T-47D breast; 60.3% in the test with BT-549 breast; 38.6% with MDA-MB-435 melanoma. The growth is 78.4% in the test on SW-620 colon; 62.9% in the test with MCF7 breast (10 µM); 49.3% in the test with HCT-116 colon; 104% with HCC-2998 colon; 61.5% in the test with KM12 colon.
Turning to `CC1CCC2(C(=O)O)CCC3(C)C(=CCC4C5(C)CC(O)C(O)C(C)(CO)C5C(O)CC43C)C2C1C` (configuration not stated), the growth in the test on SR leukemia is 105%; in the test with RPMI-8226 leukemia, 128%; with OVCAR-5 ovarian, 188%; with OVCAR-4 ovarian it was 114%; with SK-OV-3 ovarian, 103%; in the test on IGROV1 ovarian it was 92.8%. For the same compound, the growth is 118% in the test with OVCAR-3 ovarian; 97% in the test with T-47D breast; 114% in the test on BT-549 breast; 110% with MDA-MB-435 melanoma; 107% in the test with SW-620 colon; 96.9% in the test with MCF7 breast (10 µM). Moreover, the growth is 103% in the test on HCT-116 colon and 104% in the test with KM12 colon.
As to `O=[N+]([O-])c1cc(S(=O)(=O)Nc2ccccc2)ccc1Cl`, the growth is 88.4% in the test on RPMI-8226 leukemia; 91.5% with OVCAR-8 ovarian; 101% in the test on OVCAR-5 ovarian; 97% with OVCAR-4 ovarian; 96.3% with SK-OV-3 ovarian; 96.1% in the test with IGROV1 ovarian. Besides, the growth was 106% with OVCAR-3 ovarian; 101% in the test on HS 578T breast; 69.6% with T-47D breast; 92.5% with BT-549 breast; 98.6% with MDA-MB-435 melanoma; 105% with SW-620 colon. In addition, the growth with MCF7 breast (10 µM) is 84%; with HCT-116 colon, 92.1%; in the test with HCC-2998 colon, 90%; in the test on KM12 colon it was 98.5%.
With `N#CC(=S)Nc1cccc(Cl)c1`, the growth with MCF7 breast (100 µM) was 0.126% (active) and -100% (active).
As for `COc1ccc2c(c1)[nH]c1c(/C=C/c3ccccc3)nccc12`, the growth is 29.3% in the test on SR leukemia; 25.2% with RPMI-8226 leukemia; 74.2% in the test on OVCAR-5 ovarian; 21.4% in the test on OVCAR-4 ovarian; 65.1% in the test on SK-OV-3 ovarian; -15.7% (active) with IGROV1 ovarian. Also, the growth with OVCAR-3 ovarian is 73.4%; in the test on HS 578T breast it was 70.4%; with T-47D breast, 43.7%; in the test on BT-549 breast, 61.8%; with MDA-MB-435 melanoma it was 85%; in the test with SW-620 colon, 72.1%. For the same compound, the growth in the test with MCF7 breast (10 µM) was 65.7%; in the test on HCT-116 colon, 29.9%; with HCC-2998 colon, 34.4%; with KM12 colon, 71.1%.
For `Cc1cc(O)c2c(c1O)C(=O)C13C(=C2O)C(=O)C2C(O)C1C1C(O)C3C(=O)C3=C(O)c4c(O)cc(C)c(O)c4C(=O)C321` (configuration not stated), the growth is 12.6% in the test on SR leukemia; -4.03% (active) in the test on RPMI-8226 leukemia; -50.6% (active) in the test with OVCAR-5 ovarian; 27.8% with OVCAR-4 ovarian; -13.1% (active) in the test on SK-OV-3 ovarian; 10.3% in the test on IGROV1 ovarian. In addition, the growth in the test on OVCAR-3 ovarian is -39.1% (active); with HS 578T breast it was -55.2% (active); in the test on T-47D breast, -1.74% (active); in the test with BT-549 breast it was -53.3% (active); in the test with MDA-MB-435 melanoma it was -14.7% (active); in the test on SW-620 colon, 8.3% (active). Moreover, the growth in the test on MCF7 breast (10 µM) is 4.59% (active); in the test with HCT-116 colon it was 2.8% (active); in the test with HCC-2998 colon, -43.6% (active); in the test with KM12 colon, -53.3% (active).
For the compound `O=C1C(Cl)=C(Cl)C(Cl)(Cl)C(Cl)C1(Cl)Cl` (configuration not stated), the growth is 90.2% with SR leukemia; 98.1% in the test with RPMI-8226 leukemia; 106% with OVCAR-8 ovarian; 102% with OVCAR-5 ovarian; 103% with SK-OV-3 ovarian; 90.9% in the test with IGROV1 ovarian. Also, the growth is 112% with OVCAR-3 ovarian; 109% in the test on HS 578T breast; 91.9% in the test with T-47D breast; 96.4% with BT-549 breast; 111% with MDA-MB-435 melanoma; 105% with SW-620 colon. The growth in the test with MCF7 breast (10 µM) was 96.8%; with HCT-116 colon, 102%; with HCC-2998 colon, 106%; with KM12 colon, 109%.
Regarding `O=C(CCc1ccccc1)ON1C(=S)C(c2ccccc2)(c2ccccc2)N=C1Sc1ccccc1`, in the test on MCF7 breast (100 µM), the growth was 1.09% (active) and 4.44% (active).
Consider `Cc1cc(N=C2C=CC(=[N+](C)C)C=C2)c(N)cc1N`, for which the growth in the test with RPMI-8226 leukemia was 65.7%; with OVCAR-8 ovarian, 92.8%; in the test on OVCAR-5 ovarian it was 95.6%; in the test on OVCAR-4 ovarian it was 82.3%; with SK-OV-3 ovarian it was 105%; in the test on IGROV1 ovarian, 109%. In addition, the growth in the test on OVCAR-3 ovarian was 16.5%; with HS 578T breast it was 94.5%; in the test with T-47D breast, 87.1%; with BT-549 breast, 96.3%; in the test on MDA-MB-435 melanoma, 101%; with SW-620 colon it was 84.9%. Further, the growth in the test on MCF7 breast (10 µM) was 68.8%; with HCT-116 colon, 82.2%; in the test with HCC-2998 colon, 60.8%; in the test on KM12 colon, 89%.
